Bioassay records (PubChem)
uPA surface inh: qHTS for Inhibitors of Cell Surface uPA Generation. hit rate 0.31% among 330,000. AID 540303, 2011. Potency, µM (series often up to 38.3 µM), without a hit: at the highest dose activity change, negative = inhibition, hits mostly inhibitors. cell surface uPA generation assay, qHTS; active means well fitted inhibition curve with a large enough effect; inconclusive means small, poorly fitted or top-dose-only effect; inactive means no such curve, though single readings can be large or run the other way; tested in mouse RAW 264.7 cells; further: potency means the concentration at half of the fitted maximal effect; on the % scale 0 is the no-effect control and ±100 the full control effect; nearly all actives have a fitted effect of over 55% in size
DT40 TDP1 no CPT: qHTS for Inhibitors of human tyrosyl-DNA phosphodiesterase 1 (TDP1): qHTS in cells in absence of CPT | hit rate 15% among 420,000 | DT40 Tdp1-/- hTDP1 cells, no CPT, ATP luminescence, 48 h | AID 686978, 2013 | Potency, µM (top dose mostly 46.2 µM), without a hit: top-dose activity change, negative = growth inhibition, most hits filed as inhibitors; further: potency means the concentration at half of the fitted maximal effect; on the % scale 0 is the no-effect control and ±100 the full control effect; nearly all actives have a fitted effect of over 55% in size
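A cellular qHTS used chicken DT40 cells lacking endogenous Tdp1 but carrying stably transfected human TDP1. Compounds were applied without camptothecin, and cell growth kinetics were judged by ATP-dependent luminescence after ≥48 hr.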
miR-21 act: qHTS Assay for Modulators of miRNAs and/orActivators of miR-21; Potency, µM (titrated, usually from 38.3 µM), without a hit: top-dose activity change, positive = activation, usual class: activators; 340,000 tested, under 10 active; HeLa miR-21 FLuc reporter, luciferase, 48 h; AID 2288, 2010;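 further: % of control where 0% means no effect; miR-21 action dims this reporter so a rising signal means less miR-21 action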
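HeLa cells stably expressing CMV-driven firefly luciferase with a downstream miR-21 binding sequence, endogenously expressing miR-21, were treated with titrations (up to about 40uM final) for 48 hours at 37 degree Celsius. Luciferase luminescence was read after lysis.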
TDP1 cell CPT: qHTS for Inhibitors of human tyrosyl-DNA phosphodiesterase 1 (TDP1): qHTS in cells in presence of CPT. hit rate 12% among 420,000. chicken DT40 Tdp1-/-;hTDP1 cells + 20 nM CPT, ATP luminescence, 48 h. Potency, µM (doses to about 46.2 µM), without a hit: top-dose activity change, negative = growth inhibition, most hits filed as inhibitors. AID 686979, 2013; further: potency means the concentration at half of the fitted maximal effect; on the % scale 0 is the no-effect control and ±100 the full control effect; nearly all actives have a fitted effect of over 55% in size
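Chicken DT40 Tdp1-/- cells complemented with human TDP1, 400 cells/well, exposed to compounds plus 20 nM camptothecin for at least 48 h at 37 C; viability read as ATP content by CellTiter-Glo luminescence.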
TDP1 inh: qHTS Assay for Inhibitors of Tyrosyl-DNA Phosphodiesterase (TDP1). hit rate 0.28% among 350,000. Potency, µM (titrated, usually from 130 µM), inactives show at the top dose activity change, negative = inhibition, actives largely listed as inhibitors. recombinant TDP1, AlphaScreen DNA substrate cleavage; further: potency means the concentration at half of the fitted maximal effect; on the % scale 0 is the no-effect control and ±100 the full control effect; nearly all actives have a fitted effect of over 40% in size
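Here, a 5' biotin and 3' phosphotyrosine-FITC DNA oligonucleotide reports Tdp1 activity: intact substrate bridges AlphaScreen beads, while cleavage leaves a 3' phosphate and drops signal. All incubations at room temperature.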
* = called active by the depositor; u = inconclusive; x = no result shown. Compounds with a hit are over-represented: about 16% of the library has one in this group of screens. Unless noted, the call rests on the fitted dose curve; in most records, active means well fitted curve in the direction sought with a large enough effect; inconclusive means small, poorly fitted or top-dose-only effect, or another doubt; inactive means no such curve, though single readings can be large; an effect the other way counts as inactive or inconclusive.

SMILES | uPA surface inh | DT40 TDP1 no CPT | miR-21 act | TDP1 cell CPT | TDP1 inh
CC(OC(=O)CC1Sc2ccccc2NC1=O)C(=O)N(C)Cc1ccccc1 (stereo not given) | -2.1% | 20.6µM* | x | u | x
Cc1ccc(CNC(=O)C2CCN(S(=O)(=O)c3cc(-c4noc(C)n4)ccc3C)CC2)cc1 | x | 2.59µM* | 25.5% | 4.61µM* | 0.5%
CSCC[C@H](NC(=O)[C@@H]1Cc2ccccc2CN1)C(=O)Nc1ccc2c(c1)OCCO2 | -7.3% | 3.9% | -44.3% | 11.5% | 5.5%
O=C(CSc1nnc(CCCO)n1-c1ccccc1)NCCc1ccccc1 | 2.3% | 1.3% | -4.8% | -13.8% | 2.2%
Cc1nc2ccc(NC(=O)c3cc(S(=O)(=O)N(C)c4ccccc4)ccc3Cl)cc2s1 | -8.2% | 1.84µM* | 19.5% | 1.84µM* | -2.7%
CSc1nc(SCCO)c2sc3nc(-c4ccco4)c4c(c3c2n1)CC(C)(C)OC4 | -1.5% | u | -2.3% | u | x
Cc1cccc(C(=O)Oc2c(Sc3ccccc3)c(C)nn2C(C)(C)C)c1 | x | 23.1µM* | 18.7% | u | x
COCCCn1c(-c2ccco2)nc2ccccc2c1=O | -6.2% | -28.8% | -7.7% | -19.4% | 5.1%
CCOc1ccc(C(=O)Nc2ccc3[nH]ncc3c2)cc1 | 5.01µM* | 0.4% | -0.6% | u | x
CCOc1cc2c(cc1OCC)C(c1ccc(F)cc1)NCC2 (stereo not given) | 19.4% | u | x | -13.1% | x
COc1cc(O)c(C(CC(=O)N2CCN(c3ccccc3)CC2)c2ccc(N(C)C)cc2)c(OC)c1 (stereo not given) | 17.1% | -20.1% | 8.2% | 23.1µM* | 25.6%
Cc1oc(-c2ccc(Cl)cc2)nc1CN1CCCC(C(=O)NCc2ccco2)C1 (stereo not given) | -10.8% | 23.1µM* | 22.1% | u | 4.0%
O=C(Nc1ccc(Cl)cc1)c1sccc1-n1cccc1 | 0.0% | -0.1% | -6.0% | -3.2% | 6.3%
O=C(NC(=S)N1CCN(c2ccc([N+](=O)[O-])cc2)CC1)c1ccc(F)cc1 | -4.2% | 25.9µM* | -0.1% | u | -2.2%
CCc1ccc2[nH]c(=O)c(CN(CCN3CCCC3)C(=O)NC3CCCCC3)cc2c1 | -6.1% | 23.1µM* | -11.7% | 16.4µM* | -2.0%
O=C(Oc1ccccc1)N1CCN(c2ccccc2F)CC1 | 9.0% | u | -20.8% | u | x
Cc1cccc(OCC(=O)Nc2nccs2)c1C | u | -28.7% | -24.4% | u | 2.0%
COC(=O)c1ccc2nc(-c3ccco3)c(Cc3ccccc3)n2c1 | x | 20.6µM* | x | 25.9µM* | x
O=C(Nc1cccc(NC(=O)c2cccnc2)c1)c1ccccc1 | -2.8% | u | -2.2% | -20.6% | 2.2%
O=C(Cc1n[nH]c(=O)[nH]c1=O)N/N=C/c1c(O)ccc2ccccc12 | 0.3% | -1.4% | 3.7% | 19.0% | 2.3%
CC(=O)N1c2ccc(S(=O)(=O)NCCC(=O)NCc3ccc(N(C)C)cc3)cc2CC1C (stereo not given) | -2.1% | u | 2.3% | u | 3.8%
O=C(N/N=C/c1c(O)ccc2ccccc12)c1ccc(CO)nc1 | -13.7% | 4.61µM* | 12.7% | 4.61µM* | 5.4%
COc1cc(-c2noc(-c3ccc(N4CCCCC4)c([N+](=O)[O-])c3)n2)cc(OC)c1OC | x | -1.4% | 1.3% | -2.6% | 8.6%
COc1ccc(-n2c(=O)c(-c3cc(F)cc(F)c3)nc3cncnc32)cc1 | x | 20.1% | x | -0.2% | x
Cc1nc(N2CCN(c3ccccn3)CC2)c2c(C)c(C(=O)Nc3ccc(F)cc3Cl)sc2n1 | 11.0% | 20.6µM* | 1.0% | 23.1µM* | 3.0%
CN(C)S(=O)(=O)c1ccc(NC(=O)COc2cccc3c2OC(C)(C)C3)cc1 | -5.4% | u | x | 20.6µM* | -0.3%
COc1ccccc1N1CCN(C(c2cccs2)C(C)NC(=O)c2cccnc2)CC1 (stereo not given) | -1.4% | u | 12.8% | u | 1.2%
